The results in this text go back to PubChem BioAssay (NCATS).

Experiment [1] is described as follows: NS1 protein of Zika virus - qHTS assay to identify small molecule inhibitors in human HEK 293 cells (AID 1347053). Further: nearly all actives have a fitted effect of over 55% in size. Put shortly: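 HEK 293 cells pretreated with compound for 1 h, then infected with ZIKV MR766 (MOI 0.5) for 24 h at 37 C. NS1 detected by TR-FRET with two anti-NS1 antibodies; normalized to uninfected (0%) and infected (100%) wells.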
A short description of experiment [2]: qHTS for Inhibitors of the Functional Ribonucleoprotein Complex (vRNP) of Lassa (LASV) Arenavirus: LASV Primary Screen - GLuc reporter signal (AID 1347082; calls by dose curve; tested in HEK293 reporter line; further: nearly all actives have a fitted effect of over 60% in size).
Experiment [3] can be described thus: qHTS for Inhibitors of the Functional Ribonucleoprotein Complex (vRNP) of Lassa (LASV) Arenavirus: Viability assay - alamar blue signal for LASV Primary Screen (AID 1347083; calls by dose curve; tested in HEK293 reporter line; further: nearly all actives have a fitted effect of over 80% in size). Background: In qHTS, concentration-response curves come from the screen itself.

Results filed as inconclusive are left out. Active and inactive are the calls of the source. Unless noted, the call rests on the fitted dose curve; in most records, active means well fitted inhibition curve with a large enough effect; inconclusive means small, poorly fitted or top-dose-only effect; inactive means no such curve, though single readings can be large or run the other way.
Potency means the concentration at half of the fitted maximal effect.

For `CC(C)Oc1cccc(NC(=O)c2ccccc2C(F)(F)F)c1`, the Potency result in experiment [1], in experiment [2] and in experiment [3] was “inactive” throughout.
With `Cc1c(N)nc([C@H](CC(N)=O)NC[C@@H](N)C(N)=O)nc1C(=O)N[C@H](C(=O)N[C@@H](C)[C@H](O)[C@@H](C)C(=O)N[C@@H](C(=O)NCCc1nc(-c2nc(C(=O)NCCC[S+](C)C)cs2)cs1)[C@@H](C)O)C(O[C@H]1O[C@H](CO)[C@H](O)[C@@H](O)[C@@H]1O[C@H]1O[C@H](CO)[C@@H](O)[C@H](OC(N)=O)[C@H]1O)c1cnc[nH]1` (some centres undefined), the figures for the Potency in experiment [1] and in experiment [3] were 2.96 µM (active) and 7.69 µM (active), respectively. The Potency entry in experiment [2] was “inactive”.
The corresponding values for `C[C@@H]1[C@H](O)[C@@H](C)C=CC=CCCC=CC=CC=CC=C[C@H](O[C@H]2O[C@@H](C)[C@H](O)[C@@H](N)[C@@H]2O)CC2O[C@](O)(C[C@@H](O)[C@H](O)CC[C@@H](O)C[C@@H](O)C[C@@H](O)CC(=O)O[C@H]1C)C[C@H](O)[C@H]2C(=O)O` are “inactive”, “inactive” and “inactive”.
The matching figures for `CC(O)CN1CCN(CC(=O)[O-])CCN(CC(=O)[O-])CCN(CC(=O)[O-])CC1.[Gd+3]` (centres undefined): “inactive”, “inactive” and “inactive”.
The corresponding values for `CC(C)(C)[C@]1(O)C[C@@H]2OC(=O)C[C@@]23C(=O)O[C@@H]2OC(=O)[C@H](O)C213` (some centres undefined) are “inactive”, “inactive” and “inactive”.
On to `C[C@]12CC[C@@H]3[C@@H](CCC4=CC(=O)CC[C@@H]43)[C@@H]1CC[C@@H]2OC(=O)CCc1ccccc1`, for which the Potency entry in experiment [1], in experiment [2] and in experiment [3] was “inactive” each time.
Consider `O=C(O)COc1ccccc1`, for which the Potency result in experiment [1], in experiment [2] and in experiment [3] was “inactive” in each case.
For the compound `CCc1c(C(=O)C(N)=O)c2c(OCC(=O)O)cccc2n1Cc1ccccc1`, the Potency entry in experiment [1], in experiment [2] and in experiment [3] was “inactive” each time.
For the compound `COc1ccc(CC2NCCc3cc(OC)c(OC)cc32)cc1OC` (centres undefined), the Potency result in experiment [1], in experiment [2] and in experiment [3] was “inactive” each time.
As for `CC(C)N[C@@H]1CCn2c(=O)[nH]c3cccc(c32)[C@@H]1O`, the Potency result in experiment [1] was “inactive”. Further, the Potency is 8.63 µM (active) in experiment [2] and 19.3 µM (active) in experiment [3].
The corresponding values for `O=c1cccc2n1CC1CNC[C@H]2C1` are “inactive”, “inactive” and 27.3 µM (active).
The matching figures for `CCN(CC)C(=O)c1ccc(C2=CC3(CCNCC3)Oc3cccc(O)c32)cc1`: “inactive”, “inactive” and “inactive”.
The corresponding values for `CN1CCN(c2ccc([N+](=O)[O-])c3no[n+]([O-])c23)CC1` are “inactive”, “inactive” and “inactive”.
On to `CCN1CCN(C(=O)Cc2ccc(Nc3ncc(F)c(Nc4ccc(C(=O)Nc5ccccc5Cl)cc4)n3)cc2)CC1`, for which the Potency in experiment [1] is 11.8 µM (active); in experiment [3], 4.32 µM (active). Moreover, the Potency result in experiment [2] is “inactive”.
The matching figures for `O=[N+]([O-])c1c2ccccc2cc2ccccc12`: “inactive”, “inactive” and “inactive”.
`O=C(Oc1ccc([N+](=O)[O-])cc1)N1CCC(C(O)(c2ccc3c(c2)OCO3)c2ccc3c(c2)OCO3)CC1`: the Potency entry in experiment [1] and in experiment [2] was “inactive” each time. Also, in experiment [3], the Potency was 24.3 µM (active).
For `O=C(O)C(Cl)Cl`, the Potency result in experiment [1], in experiment [2] and in experiment [3] was “inactive” throughout.
Take `COc1ccc2c(c1)CN(C)CC2c1ccc(Cl)c(Cl)c1` (centres undefined): the Potency entry in experiment [1] and in experiment [2] was “inactive” in each case. Besides, the Potency in experiment [3] was 7.69 µM (active).
With `ClC1=C(Cl)[C@]2(Cl)[C@@H]3[C@@H]4C[C@@H]([C@H]5O[C@@H]45)[C@@H]3[C@@]1(Cl)C2(Cl)Cl`, the Potency result in experiment [1], in experiment [2] and in experiment [3] was “inactive” throughout.
As for `CCCCCCCCCC(CC)c1ccc(S(=O)(=O)O)cc1` (centres undefined), the Potency result in experiment [1], in experiment [2] and in experiment [3] was “inactive” throughout.
`CC(=CCCC1=CCC(C2=CC(=O)OC2O)OC1O)CCC1=C(C)CCCC1(C)C` (centres undefined): the Potency result in experiment [1], in experiment [2] and in experiment [3] was “inactive” throughout.
In the case of `O=S(=O)(c1ccc(Cl)cc1)c1ccc(Cl)cc1`, the Potency entry in experiment [1], in experiment [2] and in experiment [3] was “inactive” throughout.
`CCO/N=C(\CC)C1=C(O)CC(c2c(C)cc(C)cc2C)CC1=O` (centres undefined): the Potency result in experiment [1], in experiment [2] and in experiment [3] was “inactive” throughout.
As to `O=S(=O)(CC1CS1)c1ccc(Oc2ccccc2)cc1` (centres undefined), the Potency entry in experiment [1], in experiment [2] and in experiment [3] was “inactive” throughout.
Turning to `CCC1(CCC(C)C)C(=O)NC(=O)NC1=O`, the Potency entry in experiment [1], in experiment [2] and in experiment [3] was “inactive” throughout.
In the case of `c1cc2c(cc1[C@H]1OC[C@H]3[C@H]1CO[C@H]3c1ccc3c(c1)OCO3)OCO2`, the Potency result in experiment [1] and in experiment [3] was “inactive” in each case.
For `C[C@]12Cc3cn[nH]c3C[C@@H]1CC[C@@H]1[C@H]2CC[C@@]2(C)[C@H]1CC[C@]2(C)O`, the Potency result in experiment [1], in experiment [2] and in experiment [3] was “inactive” in each case.
Turning to `CCOC(=O)Nc1ccc(NCc2ccc(F)cc2)cc1N`, in experiment [1], the Potency entry was “inactive”. Also, the Potency in experiment [3] is 5.44 µM (active).
Take `COCC1(CO)C(=O)C2CCN1CC2` (centres undefined): the Potency entry in experiment [1], in experiment [2] and in experiment [3] was “inactive” throughout.
In the case of `O=S(=O)(O)C(F)(F)C(F)(F)C(F)(F)C(F)(F)F`, the Potency entry in experiment [1], in experiment [2] and in experiment [3] was “inactive” throughout.
In the case of `c1ccc2c(CN3CCNCC3)cccc2c1`, the Potency entry in experiment [1], in experiment [2] and in experiment [3] was “inactive” each time.
`CC1(C)CC/C(=C/c2ccc(Cl)cc2)C1(O)Cn1cncn1` (centres undefined): the Potency entry in experiment [1], in experiment [2] and in experiment [3] was “inactive” in each case.
